Records with an inconclusive call do not appear. Unmarked numbers belong to inactive results. The source made the active and inactive calls. Calls follow the shape of the dose curve; as a rule, active = well fitted activation curve with a large enough effect in the repeat runs; inconclusive = weak or mixed curves; inactive = no such curve, though single readings can be large or run the other way.
% is scaled to controls: 0 for no effect and ±100 for the full control effect; potency is read from the fitted curve at half-maximal effect.

Sequence of Nuclear receptor subfamily 1 group I member 2 (Homo sapiens) (O75469 whole entry, looked up): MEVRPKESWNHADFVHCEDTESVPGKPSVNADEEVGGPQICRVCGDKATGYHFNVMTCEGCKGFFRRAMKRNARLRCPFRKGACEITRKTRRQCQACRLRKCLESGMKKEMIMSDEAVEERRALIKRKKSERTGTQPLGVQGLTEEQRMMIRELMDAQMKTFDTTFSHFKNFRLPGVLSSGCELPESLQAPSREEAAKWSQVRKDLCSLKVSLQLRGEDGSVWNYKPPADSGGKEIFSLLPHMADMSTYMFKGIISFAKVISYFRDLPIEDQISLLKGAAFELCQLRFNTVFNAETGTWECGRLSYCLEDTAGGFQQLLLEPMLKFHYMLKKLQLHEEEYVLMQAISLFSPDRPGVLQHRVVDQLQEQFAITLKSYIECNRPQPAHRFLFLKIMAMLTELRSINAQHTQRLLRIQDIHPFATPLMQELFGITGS

In the assay the target is Nuclear receptor subfamily 1 group I member 2 (Homo sapiens) (UniProt O75469). The assay can be described thus: Human pregnane X receptor (PXR) small molecule agonists, qHTS assay (AID 1346982). Also: nearly all actives have a fitted effect of over 35% in size. The following applies: PXR-Luc HepG2, CYP3A4 luciferase reporter, 24 h; series mostly up to 92.4 µM; activation: at the top concentration. From the text:
National Center for Advancing Translational Sciences [NCATS]
NIH Chemical Genomics Center [NCGC]
U.S. Environmental Protection Agency [EPA]
National Institutes of Environmental Health Sciences [NIEHS]
National Toxicology Program [NTP]
The human pregnane X receptor (hPXR) regulates the expression of several drug metabolizing enzymes and induction of these proteins is a major mechanism for developing drug resistance in cancer. One such key enzyme catalyzing the drug metabolism is cytochrome P450 3A4 (CYP3A4). Changes in CYP3A4 expression affect drug metabolism, thereby reducing the therapeutic efficacy and altering toxicological response to a drug and which finally causes adverse drug interaction. To screen Tox21 libraries for compounds that activate hPXR-mediated CYP3A4 gene expression, PXR-Luc HepG2 cells were used.
PXR-Luc HepG2 cells were dispensed at 2,000 per well in 5uL of assay medium containing 5% charcoal-stripped FBS into white solid bottom 1536-well plates (Corning Life Sciences, Corning, NY) using a Multidrop Combi (Thermo Scientific, Waltham, MA) dispenser. The assay plates were incubated at 37 C and 5% CO2 for 5hr, and then 23nL of compounds dissolved in DMSO and positive control were transferred using a Pintool station (Wako, San Diego, CA). The assay plates were incubated at 37C and 5% CO2 for 24hr. For luciferase read, 4uL of ONE-Glo reagent (Promega Corporation, Madison, WI) was added to each well of the assay plates using Flying Reagent Dispenser (FRD, Aurora Discovery, San Diego, CA) and incubated the assay plates at room temperature for 30min. The luminescence signal was quantified using a ViewLux plate reader (Perkin Elmer, Shelton, CT).
In general terms: Quantitative high-throughput screening tests each substance at several concentrations.
Regarding `O=S(=O)(O)c1cc(O)c(O)c(S(=O)(=O)O)c1`, the “activation” value was 11%.
Same read-out and setting: the figure for `CN1C(C)(C)CC(O)CC1(C)C` is 25.5%.
The same measure, in the same setting: for `Cc1cccc(C)c1NC(=O)CC12CCCN1CCC2` the value was -3.18% [at 42.5 µM].
Same read-out and setting: the figure for `[Ca+2]` is 10.1%; for `COc1cccc(OC)c1C(=O)N[C@@H]1C(=O)N2[C@@H]1SC(C)(C)[C@@H]2C(=O)O` it is -28.2% [at 42.5 µM].
For `O=C(c1ccccc1)C1(O)CCCCC1`, the “activation” value is 15.5%.
On the same count and under the same terms, for `[O-][n+]1cccc(CO)c1` the value was -4.2% [at 42.5 µM]; for `C[N+]1(C)[C@@H]2CC(OC(=O)[C@H](CO)c3ccccc3)C[C@H]1[C@@H]1O[C@@H]12` (stereo not given in full), -9.94% [at 42.5 µM]; for `C=COCC1CCC(COC=C)CC1` (stereo not given), -4.94%.
The same measure, in the same setting: for `CC1=NN(c2cccc(S(=O)(=O)O)c2)C(=O)C1` the value was 0.406%; for `CO[C@@]1(NC(=O)CSC[C@@H](N)C(=O)O)C(=O)N2C(C(=O)O)=C(CSc3nnnn3C)CS[C@@H]21`, -6.36% [at 42.5 µM]; for `CCOC(=O)C(=O)CCCCCCl`, -8.24% [at 42.5 µM].
Turning to `CCN[C@@H]1C[C@H](N)[C@@H](OC2OC(CN)=CCC2N)[C@H](O)[C@H]1O[C@H]1OC[C@](C)(O)[C@H](NC)[C@H]1O` (stereo not given in full), the activation is -3.06% [at 0.349 µM].
Consider `CCOc1ccccc1OCC`, for which the “activation” value is 4.75%.
Consider `CCCO[Si](OCCC)(OCCC)OCCC`, for which the “activation” value is 3.76%.
The same measure, in the same setting: the figure for `O=C(O)Cc1csc(-c2ccc(Cl)cc2)n1` is -3.68% [at 42.5 µM]; for `Cc1onc(-c2c(Cl)cccc2Cl)c1C(=O)Cl` it is -4.48% [at 42.5 µM]; for `CCCCCCCCCCCCCCCCCCO` it is -9.36% [at 42.5 µM].
Still for that read-out and setting: the figure for `CC(=O)N[C@H]1[C@H]([C@H](O)[C@H](O)CO)OC(C(=O)O)=C[C@@H]1N=C(N)N` is -4.54% [at 42.5 µM]; for `CC(=O)O[C@@]12CO[C@@H]1C[C@H](O)[C@@]1(C)C(=O)[C@H](O)C3=C(C)[C@@H](OC(=O)[C@H](O)[C@@H](NC(=O)OC(C)(C)C)c4ccccc4)C[C@@](O)([C@@H](OC(=O)c4ccccc4)[C@H]21)C3(C)C` it is 3.7% [at 42.5 µM].
Still for that read-out and setting: for `C=CCCCCCCCCC(=O)OCC` the value was 7.15%; for `Clc1cc(Cl)c(Cl)nc1Cl`, 2.71%.
In the case of `Cc1ccnc(NS(=O)(=O)c2ccc(N)cc2)n1`, the “activation” value is -6.11% [at 42.5 µM].
Consider `CCC(C(=O)NC(=O)NC(C)=O)c1ccccc1` (stereo not given), for which the “activation” value was -1.97% [at 42.5 µM].
On the same count and under the same terms, for `C=CN1CCCCCC1=O` the value was 7.55%; for `COc1cc(C(=O)NCc2ccc(OCCN(C)C)cc2)cc(OC)c1OC`, 14.5% [at 42.5 µM].
`CN1CC(=O)N/C1=N/C(=O)Nc1cccc(Cl)c1`: the Potency is 13.3 µM (active).
On to `CCCCCCCCCC[N+](C)(C)[O-]`, for which the “activation” value is 10.5%.
Same read-out and setting: the figure for `C=C[Si](OC(C)=O)(OC(C)=O)OC(C)=O` is 24.5%; for `CCOC(=O)c1ccccc1` it is 16.4%.
In the case of `[K+]`, the Potency is 27.3 µM (active).
Consider `CC(COc1ccccc1)NN` (stereo not given), for which the “activation” value was -3.36% [at 42.5 µM].
The same measure, in the same setting: the figure for `O=C(CO)[C@@H](O)[C@H](O)[C@H](O)CO` is -6.75%; for `Cc1ncc(COP(=O)(O)O)c(C=O)c1O` it is -18.4% [at 42.5 µM].
Still for that read-out and setting: for `CC1(C)[C@@H]2CC[C@@]1(C)[C@H](O)C2` the value was 21.6%; for `CCCCCCCCCCOc1cc2c(=O)c(C(=O)OCC)c[nH]c2cc1OCC`, -4.21% [at 8.39 µM]; for `CCNS(=O)(=O)c1ccc(C)cc1`, 20.7%.
The same measure, in the same setting: for `Cc1cc(C)c(N=Nc2c(O)c(S(=O)(=O)O)cc3cc(S(=O)(=O)O)ccc23)cc1C` the value was -9.92% [at 8.39 µM]; for `CO/N=C(\C(=O)N[C@@H]1C(=O)N2C(C(=O)O)=C(CSc3nc(=O)c(O)nn3C)CS[C@H]12)c1csc(N)n1`, -3.54% [at 42.5 µM]; for `O=[N+]([O-])c1cncn1CCN1CCOCC1`, -2.3% [at 42.5 µM].
